# Test results published in article PMC7862700, “An all-to-all approach to the identification of sequence-specific readers for epigenetic DNA modifications on cytosine”.
# Legend:
# Assay in all cases: DAPPL (digital affinity profiling via proximity ligation, sequencing); 10 mM Tris-HCl pH 7.5, 50 mM NaCl, 1 mM DTT, 4% glycerol, room temperature, 30 min; GST-TFs on glutathione beads, 16-mer random dsDNA library, 0.1% formaldehyde crosslink after washing; high values mean tight binding
# Conditions in all cases: protein: recombinant; tags: N-terminal GST; dsDNA, one strand shown
# ELF4 = ELF4 (Homo sapiens, UniProt Q99607 1-663)
# ELF4, sequence (Q99607 whole entry, the tested form may be a part): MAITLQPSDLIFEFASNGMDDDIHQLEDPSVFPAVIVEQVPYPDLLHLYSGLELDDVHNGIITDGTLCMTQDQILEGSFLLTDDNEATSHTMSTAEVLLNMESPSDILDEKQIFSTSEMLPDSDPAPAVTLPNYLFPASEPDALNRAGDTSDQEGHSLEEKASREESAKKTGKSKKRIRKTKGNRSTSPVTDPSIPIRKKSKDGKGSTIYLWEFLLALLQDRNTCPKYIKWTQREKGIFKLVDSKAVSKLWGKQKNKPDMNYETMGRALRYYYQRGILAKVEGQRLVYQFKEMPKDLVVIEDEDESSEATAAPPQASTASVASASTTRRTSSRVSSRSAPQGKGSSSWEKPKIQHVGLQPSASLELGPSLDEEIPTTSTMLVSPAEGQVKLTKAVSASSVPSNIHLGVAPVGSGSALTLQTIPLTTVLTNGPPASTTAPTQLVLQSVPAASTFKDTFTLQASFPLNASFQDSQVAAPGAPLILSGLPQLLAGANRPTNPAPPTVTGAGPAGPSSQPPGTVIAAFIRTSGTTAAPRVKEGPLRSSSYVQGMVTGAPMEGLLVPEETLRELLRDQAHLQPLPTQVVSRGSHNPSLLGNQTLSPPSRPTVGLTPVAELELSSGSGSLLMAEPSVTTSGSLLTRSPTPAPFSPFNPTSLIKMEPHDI
# Procedure, shortened: (§1)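 Binding signal is each hexamer's read frequency for a factor divided by its frequency in the tag-only sample. The factors were GST-fused human transcription factors from yeast, captured on glutathione beads, DNA-barcoded and pooled with that sample. Pools were incubated with 200 nmole of a random double-stranded 16-mer DNA library in Tris/NaCl/DTT/glycerol buffer at room temperature for 30 min, then washed, crosslinked with 0.1% formaldehyde, proximity-ligated with BsaI/T4 ligase (1 h, 37 °C), PCR-amplified and sequenced on an Illumina NextSeq500.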
# ETV2 = molecular target: T1, ETV2 (Homo sapiens, UniProt O00321 1-342)
# T1 sequence: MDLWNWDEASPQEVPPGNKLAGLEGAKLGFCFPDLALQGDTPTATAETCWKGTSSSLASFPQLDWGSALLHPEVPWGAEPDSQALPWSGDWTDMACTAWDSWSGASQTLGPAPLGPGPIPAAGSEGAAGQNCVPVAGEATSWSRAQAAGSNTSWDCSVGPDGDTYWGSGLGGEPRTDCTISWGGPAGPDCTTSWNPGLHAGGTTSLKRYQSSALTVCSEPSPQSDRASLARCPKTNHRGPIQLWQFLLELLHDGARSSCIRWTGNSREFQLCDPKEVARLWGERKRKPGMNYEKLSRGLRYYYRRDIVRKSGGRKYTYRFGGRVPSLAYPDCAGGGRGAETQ
# Procedure, shortened: as §1
# ELF3 = molecular target: T2, ELF3 (Homo sapiens, UniProt P78545 1-371)
# T2 sequence: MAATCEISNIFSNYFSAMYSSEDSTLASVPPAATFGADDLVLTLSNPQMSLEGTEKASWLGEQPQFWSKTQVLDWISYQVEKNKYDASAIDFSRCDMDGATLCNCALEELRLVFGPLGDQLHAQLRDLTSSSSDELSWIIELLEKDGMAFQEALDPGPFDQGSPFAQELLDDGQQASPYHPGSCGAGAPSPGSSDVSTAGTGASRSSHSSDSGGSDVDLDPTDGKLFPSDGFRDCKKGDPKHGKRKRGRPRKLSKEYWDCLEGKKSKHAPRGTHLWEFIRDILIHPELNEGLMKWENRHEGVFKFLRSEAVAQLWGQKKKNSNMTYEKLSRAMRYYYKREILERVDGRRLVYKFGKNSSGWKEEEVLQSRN
# Procedure, shortened: as §1
# ETV1 = ETV1 (Homo sapiens, UniProt P50549 1-477)
# ETV1, sequence (P50549 whole entry): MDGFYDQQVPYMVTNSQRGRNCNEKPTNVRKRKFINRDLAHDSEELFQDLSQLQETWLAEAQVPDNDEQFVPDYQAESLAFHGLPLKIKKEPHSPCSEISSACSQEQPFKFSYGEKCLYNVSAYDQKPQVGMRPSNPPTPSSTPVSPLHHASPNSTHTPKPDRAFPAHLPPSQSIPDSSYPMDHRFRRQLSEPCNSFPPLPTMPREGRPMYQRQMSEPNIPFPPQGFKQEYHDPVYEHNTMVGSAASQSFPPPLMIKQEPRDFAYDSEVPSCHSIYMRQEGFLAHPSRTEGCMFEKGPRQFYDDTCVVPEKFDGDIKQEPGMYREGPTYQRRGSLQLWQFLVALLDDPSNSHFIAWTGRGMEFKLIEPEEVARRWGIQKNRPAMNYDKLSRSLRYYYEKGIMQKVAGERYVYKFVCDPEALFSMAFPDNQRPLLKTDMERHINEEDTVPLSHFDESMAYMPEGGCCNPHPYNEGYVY
# Procedure, shortened: as §1
# ERF = molecular target: T3, ERF (Homo sapiens, UniProt P50548 1-548)
# T3 sequence: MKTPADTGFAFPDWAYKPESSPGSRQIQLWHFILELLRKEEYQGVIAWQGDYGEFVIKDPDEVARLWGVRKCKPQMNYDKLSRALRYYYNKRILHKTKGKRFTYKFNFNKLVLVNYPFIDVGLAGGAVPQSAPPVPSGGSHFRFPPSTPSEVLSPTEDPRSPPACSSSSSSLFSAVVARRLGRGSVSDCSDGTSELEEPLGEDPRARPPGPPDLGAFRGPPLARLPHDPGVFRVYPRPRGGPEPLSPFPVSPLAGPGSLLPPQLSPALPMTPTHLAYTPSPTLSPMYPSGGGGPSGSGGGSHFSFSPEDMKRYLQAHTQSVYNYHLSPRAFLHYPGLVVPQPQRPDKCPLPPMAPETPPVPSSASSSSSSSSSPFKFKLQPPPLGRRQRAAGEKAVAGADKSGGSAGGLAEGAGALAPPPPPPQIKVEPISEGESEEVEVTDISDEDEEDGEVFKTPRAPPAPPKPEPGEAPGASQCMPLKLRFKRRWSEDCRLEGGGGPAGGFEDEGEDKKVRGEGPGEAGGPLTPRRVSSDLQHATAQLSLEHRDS
# Procedure, shortened: as §1
# ETV3L = molecular target: T4, ETV3L (Homo sapiens, UniProt Q6ZN32 1-361)
# T4 sequence: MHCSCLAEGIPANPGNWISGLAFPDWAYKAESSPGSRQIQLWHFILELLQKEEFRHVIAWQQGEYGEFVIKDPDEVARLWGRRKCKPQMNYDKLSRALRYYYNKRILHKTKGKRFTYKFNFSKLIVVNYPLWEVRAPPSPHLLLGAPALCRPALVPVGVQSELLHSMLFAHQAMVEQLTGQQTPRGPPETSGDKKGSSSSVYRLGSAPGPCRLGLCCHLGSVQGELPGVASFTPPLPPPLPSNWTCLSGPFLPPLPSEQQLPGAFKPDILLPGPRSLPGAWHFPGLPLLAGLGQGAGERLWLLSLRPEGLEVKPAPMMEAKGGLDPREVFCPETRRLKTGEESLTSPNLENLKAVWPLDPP
# Procedure, shortened: as §1
# ETS2 = molecular target: T5, ETS2 (Homo sapiens, UniProt P15036 1-469)
# T5 sequence: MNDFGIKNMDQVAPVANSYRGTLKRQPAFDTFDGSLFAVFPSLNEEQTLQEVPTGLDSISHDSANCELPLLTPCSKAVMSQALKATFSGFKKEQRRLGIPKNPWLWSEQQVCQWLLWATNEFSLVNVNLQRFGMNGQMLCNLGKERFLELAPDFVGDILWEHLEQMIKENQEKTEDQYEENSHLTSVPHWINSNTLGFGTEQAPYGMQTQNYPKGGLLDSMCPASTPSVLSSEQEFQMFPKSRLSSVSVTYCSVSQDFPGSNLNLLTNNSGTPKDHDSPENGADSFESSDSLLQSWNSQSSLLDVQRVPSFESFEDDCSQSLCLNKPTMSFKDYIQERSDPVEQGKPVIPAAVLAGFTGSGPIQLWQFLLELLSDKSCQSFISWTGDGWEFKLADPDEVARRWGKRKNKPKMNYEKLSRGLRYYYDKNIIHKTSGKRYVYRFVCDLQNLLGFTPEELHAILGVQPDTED
# Procedure, shortened: as §1
# ETV7 = molecular target: T6, ETV7 (Homo sapiens, UniProt Q9Y603 1-341)
# T6 sequence: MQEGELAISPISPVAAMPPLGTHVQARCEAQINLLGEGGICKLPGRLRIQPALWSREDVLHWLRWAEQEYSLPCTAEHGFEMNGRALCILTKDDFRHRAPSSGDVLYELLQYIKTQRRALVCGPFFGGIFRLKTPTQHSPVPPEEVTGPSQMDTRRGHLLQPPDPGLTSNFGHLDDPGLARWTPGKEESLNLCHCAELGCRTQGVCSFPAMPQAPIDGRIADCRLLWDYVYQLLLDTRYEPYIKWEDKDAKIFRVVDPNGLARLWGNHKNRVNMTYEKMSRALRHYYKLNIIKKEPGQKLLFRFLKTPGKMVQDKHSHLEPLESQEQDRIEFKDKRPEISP
# Procedure, shortened: as §1
# ETV3 = molecular target: T7, ETV3 (Homo sapiens, UniProt P41162-2 1-143)
# T7 sequence: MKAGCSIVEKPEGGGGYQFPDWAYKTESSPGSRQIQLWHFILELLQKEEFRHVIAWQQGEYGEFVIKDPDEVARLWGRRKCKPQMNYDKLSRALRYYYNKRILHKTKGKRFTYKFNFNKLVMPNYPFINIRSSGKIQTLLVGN
# Procedure, shortened: as §1
# ETV6 = ETV6 (Homo sapiens, UniProt P41212 1-452)
# ETV6, sequence (P41212 whole entry): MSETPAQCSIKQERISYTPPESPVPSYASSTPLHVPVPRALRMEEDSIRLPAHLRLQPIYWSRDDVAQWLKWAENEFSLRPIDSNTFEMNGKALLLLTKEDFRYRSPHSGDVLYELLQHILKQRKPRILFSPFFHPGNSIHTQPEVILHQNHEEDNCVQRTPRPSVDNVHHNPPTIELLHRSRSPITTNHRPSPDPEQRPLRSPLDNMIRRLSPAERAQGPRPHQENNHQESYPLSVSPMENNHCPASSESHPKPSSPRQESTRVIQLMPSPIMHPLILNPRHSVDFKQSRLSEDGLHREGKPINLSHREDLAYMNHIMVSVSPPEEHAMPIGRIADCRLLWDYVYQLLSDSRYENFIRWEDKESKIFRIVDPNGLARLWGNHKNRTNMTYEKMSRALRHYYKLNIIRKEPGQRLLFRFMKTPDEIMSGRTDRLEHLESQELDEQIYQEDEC
# Procedure, shortened: as §1
sequence,measurement,setting,value
ACCATT,binding signal,ELF4,"1.19 fold enrichment (6-mer frequency, TF over GST control)"
same,binding signal,ETV2,"1.26 fold enrichment (6-mer frequency, TF over GST control)"
same,binding signal,ELF3,"1.17 fold enrichment (6-mer frequency, TF over GST control)"
same,binding signal,ETV1,"1.14 fold enrichment (6-mer frequency, TF over GST control)"
same,binding signal,ERF,"1.03 fold enrichment (6-mer frequency, TF over GST control)"
same,binding signal,ETV3L,"1.16 fold enrichment (6-mer frequency, TF over GST control)"
same,binding signal,ETS2,"1.15 fold enrichment (6-mer frequency, TF over GST control)"
same,binding signal,ETV7,"1.11 fold enrichment (6-mer frequency, TF over GST control)"
same,binding signal,ETV3,"1.1 fold enrichment (6-mer frequency, TF over GST control)"
same,binding signal,ETV6,"1.14 fold enrichment (6-mer frequency, TF over GST control)"
